This is an account of results in PubChem BioAssay AID743279 (National Center for Advancing Translational Sciences (NCATS), 2014).

Hit rate of the full screen: of about 360,000 compounds, about 17,000 (4.7%) were called active. Another 5% or so got no clear call; they are omitted. No stated cut-off is given here; in the data, active means activity change below about -50%; inconclusive means mostly about -30% to -49%; inactive means weaker than that. Only a selection was taken, and actives are over-represented in it overall.
On the % scale 0 is the no-effect control and ±100 the full control effect.

The assay can be described thus: qHTS for Inhibitors of Inflammasome Signaling: IL-1-beta AlphaLISA Primary Screen. Particulars: THP-1 LPS/ATP IL-1B secretion, 16 h; at 57.5 µM, stronger effect = lower value. In outline: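 Secreted IL-1B measured by AlphaLISA bead assay after 16 h compound exposure of THP-1 cells; compounds (final up to 57.5 uM) added 1 h before LPS (250 ng/mL) and ATP (1.25 mM) stimulation; lower signal means less secretion.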
(In general: Quantitative high-throughput screening tests each substance at several concentrations.)
With `COc1ccccc1CN1CCN(C(c2ccccc2)c2ccccc2)CC1`, the activity change was -16.2% (inactive).
Consider `CC(OC(=O)c1cccc(S(=O)(=O)N2CCOCC2)c1)C(=O)NCC1CCCCC1` (stereo not given), for which the activity change was -2.42% (inactive).
For the compound `Clc1ccccc1Nc1nc(NCc2cccs2)nc2ccsc12`, the activity change is 42.9% (inactive).
Take `C=C(C)C1CC=C(C)/C(=N\NC(=O)CNc2ccccc2OC)C1` (stereo not given): the activity change is -1.86% (inactive).
For `COc1ccc(CC(=O)Nc2nc(-c3ccc(F)c(F)c3)cs2)cc1OC`, the activity change is -67.5% (active).
The same measure for `CC(=O)c1ccc(Oc2cc(C)nc(-n3nc(C)cc3C)n2)cc1`: 46.7% (inactive); for `COc1ccc(OCCNS(=O)(=O)Cc2ccccc2)cc1`: 5.88% (inactive); for `Cc1cc(Br)cn2c(Cc3ccccc3C(F)(F)F)c(C3CCCCC3)nc12`: 1.07% (inactive).
`Cc1ccc(C)c(C(O)c2ncc(-c3cccc4ccccc34)[nH]2)c1` (stereo not given): the activity change is 4.1% (inactive).
`COc1ccc(NC(=O)c2cc(-c3cc(OC)c(OC)c(OC)c3)nc3ccccc23)c(OC)c1`: the activity change was 42.6% (inactive).
As to `O=S(=O)(Cc1cc(Sc2ccccc2)nc(-c2ccccc2)n1)c1ccccc1`, the activity change was 0% (inactive).
To `CCN1CCCC1Cn1cnc2c([nH]c3cc(OC)ccc32)c1=O` (stereo not given) belongs -21.8% (inactive).
`C#CCOCCOCCOCCNc1nc(N2CCN(C(=O)[C@H](CCC(=O)O)n3cc(CN)nn3)CC2)nc(N2CCN(C(=O)[C@H](CCC(=O)O)n3cc(CN)nn3)CC2)n1`: the activity change is 25.6% (inactive).
On to `CCOC(=O)C1=CCC2C(=O)N(Cc3ccccc3)C(=O)C12` (stereo not given), for which the activity change is 3.12% (inactive).
As to `O=C1OC[C@@H]2CCCN2C(=O)[C@H](CC(=O)N(CCO)Cc2ccccc2)C/C=C\CC[C@@H]1Cc1ccc(F)cc1`, the activity change was -27.7% (inactive).
With `CNc1cc(-c2c(OC)cccc2OC)ncn1`, the activity change is 22.1% (inactive).
On to `CCOc1ccc2[nH]c(=S)sc2c1`, for which the activity change was 32.5% (inactive).
Consider `O=C(COC(=O)CN1C(=O)C2CCCCC2C1=O)Nc1ccc(F)c(F)c1F` (stereo not given), for which the activity change is 4.41% (inactive).
As to `CC(=O)n1cc([C@H]2C=C(C(=O)N3CCOCC3)O[C@@H](OCc3ccc(CO)cc3)C2)c2ccccc21`, the activity change was -1.15% (inactive).
The same measure for `O=S(=O)(c1ccc(Cl)cc1)c1nc(-c2ccco2)oc1N1CCCCC1`: -10.9% (inactive); for `CSc1cccc(NC(=S)N(C(C)C)C(C)c2ccccn2)c1` (stereo not given): -98.3% (active); for `CCOC(=O)N/N=C/c1cccnc1`: 33.8% (inactive).
On to `O=C(NCc1cccnc1)c1cc(C2CCCCN2C(=O)CCc2ccccc2)on1` (stereo not given), for which the activity change was 19.3% (inactive).
For the compound `COc1ccc(C(=O)CC(=O)c2ccc(C)cc2)c(O)c1`, the activity change is -20.9% (inactive).
To `Cc1ccc(NC(=O)Cn2c(C)csc2=O)cc1` belongs -15.7% (inactive).
To `CCC(C)C(CO)NC(=O)/C=C/[C@H]1O[C@@H](n2cnc3c(NC(=O)c4ccccc4)ncnc32)[C@H](O)[C@@H]1O` (stereo not given in full) belongs -22% (inactive).
With `O=C(NCCc1ccccc1)/C(=C\c1ccc([N+](=O)[O-])cc1)NC(=O)c1ccccc1`, the activity change is 4.21% (inactive).
To `O=C1CCC(=O)N(O)CCCCCNC(=O)CCC(=O)N(O)CCCCCNC(=O)CCC(=O)N(O)CCCCCN1` belongs 38.7% (inactive).
On to `COc1ccc(-c2[nH]ncc2/C=N/NC(=O)c2cc(Br)ccc2O)c(OC)c1`, for which the activity change is 86.3% (inactive).
With `O=C(Cc1ccc(Cl)cc1)NC1CCS(=O)(=O)C1` (stereo not given), the activity change was -6.66% (inactive).
Consider `CC(C)C(=O)NC(NC(=S)NC1CCS(=O)(=O)C1)C(Cl)(Cl)Cl` (stereo not given), for which the activity change was 15.4% (inactive).
With `COc1ccc(-c2cc3c(c4c2ccn4C)C2CCC3C2)cn1` (stereo not given), the activity change was 0% (inactive).
Regarding `C#CCOCCOCCOCCNc1nc(N2CCN(C(=O)CCCCCCCCCCNC(=O)[C@H]([C@@H](C)CC)n3cc(CCCCN=C(N)N)nn3)CC2)nc(N2CCN(C(=O)CCCCCCCCCCNC(=O)[C@H](CO)n3cc(CCCSC)nn3)CC2)n1`, the activity change was -111% (active).
For the compound `COc1ccc(-c2nc(N)ncc2-c2ccc(Cl)cc2)c(O)c1`, the activity change was -11.3% (inactive).
In the case of `CCSc1nsc(NC(=O)Nc2cccc(C(C)=O)c2)n1`, the activity change was -101% (active).
Take `Cc1ccc(-c2nnc(-n3nnc4ccccc43)c3ccccc23)cc1`: the activity change was 55.9% (inactive).
The same measure for `C[C@@H]1CCCCO[C@H](CN(C)Cc2ccccc2)[C@@H](C)CN([C@H](C)CO)C(=O)c2cc(NS(=O)(=O)c3ccc(Cl)cc3)ccc2O1`: -50.8% (active); for `CCn1cc(CN2CCC(n3nccc3NC(=O)CCCc3ccccc3)CC2)c(C)n1`: 40% (inactive).
Regarding `O=C(O)CC12CC3CC(C1)CC(n1ncc(NCc4ccc(F)cc4)c(Cl)c1=O)(C3)C2`, the activity change was -16% (inactive).
`C/C(=C\C(=O)c1ccccc1)Nc1cccc(O)c1`: the activity change was -52.1% (active).
For `CCOC(=O)CNc1nc(Cl)nc(Nc2ccccc2)n1`, the activity change is -67.7% (active).
`C/C(=N\Nc1ccc(Cl)nn1)c1ccccc1O`: the activity change was -63.2% (active).
As to `CCOC(=O)CSc1nc2ccc(C)cc2n2cnnc12`, the activity change is -55.9% (active).
The same measure for `Cc1ccccc1C(OCC(O)CN1CCCCC1CCO)c1ccccc1` (stereo not given): -10.1% (inactive); for `C[C@@H]1NS(=O)(=O)c2cc(Cl)ccc2O[C@@H]1c1ccccc1`: -5.88% (inactive); for `CCCOc1ccc(C(=O)C(CCC(CNCC)C(=O)c2ccc(OCCC)cc2)CNCC)cc1` (stereo not given): -94% (active).
Consider `O=C(c1ccc(Oc2ccc(Cl)cc2)c([N+](=O)[O-])c1)N1CCCC1`, for which the activity change was -22.3% (inactive).
As for `O=C(O)c1ccc2c(=O)n3c(nc2c1)/C(=C/c1ccc(Cl)c([N+](=O)[O-])c1)CC3`, the activity change is -64.3% (active).
The same measure for `COc1ccc(S(=O)(=O)/N=C2\C=C(NS(=O)(=O)c3ccccc3)C(=O)c3ccccc32)cc1`: 36% (inactive); for `Cc1[nH]c2ccccc2c1/C=N/NC(=O)CNC(=O)c1ccc2c(c1)OCO2`: 0% (inactive); for `CC1CN(C(=O)c2cccc(NS(=O)(=O)c3ccc(Br)cc3)c2)CC(C)O1` (stereo not given): 53% (inactive).
For the compound `S=C(NN=C1CCN(Cc2ccccc2)CC1)NC1CCCCC1`, the activity change was 0% (inactive).
On to `COc1ccc(N(C)C(=O)CCS(=O)(=O)c2cccc3nsnc23)cc1`, for which the activity change is -11.5% (inactive).
To `Cc1cccc(CN2CCN(C3CN(Cc4ccccc4)S(=O)(=O)C3)CC2)c1` (stereo not given) belongs 5.62% (inactive); to `Cc1cc(Cl)ccc1OCc1nc(-c2ccncc2)no1`, -55.8% (active); to `COCCSc1nnc(NC(=O)CCS(=O)(=O)Cc2ccccc2)s1`, 1.75% (inactive).
With `COc1ccc(CNC(=O)C2CCN(S(C)(=O)=O)CC2)cc1`, the activity change is 14.1% (inactive).
To `O=C(NC1CCCC1)C1c2ccccc2OCC(=O)N1Cc1ccccc1` (stereo not given) belongs 27.8% (inactive).
With `COc1ccc(NS(=O)(=O)c2ccc(F)cc2F)cn1`, the activity change is 0.798% (inactive).
Turning to `CCOC(=O)C1=NOC(Cn2cc(C(C)=O)c(=O)[nH]c2=O)C1` (stereo not given), the activity change is -0.897% (inactive).
The same measure for `O=C(c1c(Cl)cccc1Cl)N1CCN(c2cccc3[nH]ccc23)CC1`: -73.5% (active); for `CC(C)(C)N1C(=O)[C@H]2[C@@H](c3ccc(Br)cc3)N3C(=O)N(c4cccc(Cl)c4)C(=O)[C@@]3(C)[C@H]2C1=O`: -24.5% (inactive); for `CCOC(=O)N1CCN(C(=O)C2CC(c3ccc(F)cc3)=NO2)CC1` (stereo not given): -3.7% (inactive).
Take `O=C1OCCOC2CCCc3oc(-c4ccccc4)c1c32` (stereo not given): the activity change was 10.6% (inactive).
`Cc1onc(-c2ccccc2Cl)c1C(=O)OCC(=O)c1ccccc1`: the activity change was -25.9% (inactive).
As to `CN=C(NC#N)NCCSCc1nc[nH]c1C`, the activity change is 33.7% (inactive).
As for `S=C(Nc1ccc(Cl)cc1Cl)N1CCCC1`, the activity change is -2.45% (inactive).
Consider `Cc1ccc2c(c1)C1CN(C)CCC1N2C(=O)c1ccccc1NS(=O)(=O)c1ccc(F)cc1C` (stereo not given), for which the activity change is 5.7% (inactive).
The same measure for `Cc1nc2nc(C)c(CCC(=O)N3CCN(c4ccccc4)CC3)c(C)n2n1`: -17.6% (inactive); for `CC1(C)N=C(N)NC(Nc2ccc(Cl)cc2)=N1`: -77.7% (active).
On to `CN(Cc1ccccc1)C(=O)c1ccc(COc2ccccc2)cc1`, for which the activity change was -71.5% (active).
For `CCCCn1nnnc1C(c1ccccc1)N1CCN(c2ccccc2OC)CC1` (stereo not given), the activity change was -1.89% (inactive).
Regarding `COc1ccccc1/C=N\Nc1cc(C)nc(-n2nc(C)cc2C)n1`, the activity change is -99% (active).
With `COc1ccc(C(C(=O)NC2CCCCC2)N(C(=O)c2snc(C(N)=O)c2N)c2ccccc2OC)cc1` (stereo not given), the activity change was -4.36% (inactive).
For the compound `O=C(CNc1ccccc1N1CCCC1=O)Nc1cc(Cl)ccc1-n1cncn1`, the activity change is -19.4% (inactive).
The same measure for `O=[N+]([O-])/C=C/c1ccc2c(ccn2Cc2ccccc2)c1`: -90.5% (active); for `Cc1ccc2nc(SCC(=O)N3CCN(c4ccccc4)CC3)nc(=O)n2c1`: -22.4% (inactive).
Consider `O=C1c2ccccc2-c2ccccc2NC1O` (stereo not given), for which the activity change is 7.09% (inactive).
For `CC1CCc2[nH]c3ccc(C(=O)N(C)CC(=O)Nc4cccc(F)c4)cc3c2C1` (stereo not given), the activity change is -74.7% (active).
Turning to `CC1CN(C(=O)c2ccc3c(c2)OCO3)OC(c2ccccc2)O1` (stereo not given), the activity change was -0.281% (inactive).
`Cc1cc(C)c2cc(C#N)c(N3CCNCC3)nc2c1`: the activity change was -29.2% (inactive).
As for `CCOc1ccc(NS(=O)(=O)c2ccc(C(=O)NCC3CCCO3)cc2)cc1` (stereo not given), the activity change is 8.79% (inactive).
The same measure for `CC(NC(=O)COC(=O)c1ccc2ccccc2n1)c1ccccc1` (stereo not given): 2.13% (inactive).
On to `FC(F)(F)c1cccc(NC(=S)Nc2cccc(Cl)c2)c1`, for which the activity change was -14.7% (inactive).
The same measure for `CCOc1ccc(N2C(=O)CC(N(CCc3ccc(OC)c(OC)c3)C(=S)Nc3ccccc3)C2=O)cc1` (stereo not given): 44.8% (inactive).
